Screens (PubChem BioAssay)
Hits are enriched below; roughly 2.9% of the tested compounds scored in any of these assays.
pPAFAH inh – inhibitors of human plasma PAF acetylhydrolase (pPAFAH). Q13093. recombinant pPAFAH, FP-rhodamine probe fluorescence polarization. inhibition, % at 3.39 µM. 1.5% of 330,000 active;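 active = inhibition above the mean inhibition across the screen plus 3 SD, cut at about 25% in these data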;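 note: inhibitors block binding of the rhodamine activity-based probe so polarization drops; 0% = enzyme with DMSO and 100% = wells lacking pPAFAH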
EBNA-1 inh – blocks EBNA-1 binding to DNA. EBNA-1 DNA binding, fluorescence polarization. inhibition, % at 14.8 µM. 0.34% of 300,000 active; in the data active = inhibition above about 28%
ZTA DNA inh – blocks Epstein-Barr virus ZTA, an EBNA-1 counter-screen; P03206; AID 2234; ZTA-DNA binding, fluorescence polarization; inhibition, % at 11 µM; 0.15% of 320,000 active; in the data active = inhibition above about 33%
Target sequence (P03206 whole entry, looked up): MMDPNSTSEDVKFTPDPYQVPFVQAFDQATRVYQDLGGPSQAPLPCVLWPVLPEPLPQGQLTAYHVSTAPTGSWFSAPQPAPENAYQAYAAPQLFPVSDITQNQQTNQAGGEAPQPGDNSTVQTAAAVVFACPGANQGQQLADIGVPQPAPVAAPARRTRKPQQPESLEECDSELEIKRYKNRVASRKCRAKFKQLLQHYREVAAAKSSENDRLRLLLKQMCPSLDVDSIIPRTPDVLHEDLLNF
PAFAH1B3 FP inh – PAFAH1B3 (human) inhibition. Q15102. recombinant PAFAH1B3, FP-rhodamine probe, fluorescence polarization. inhibition, % at 3.39 µM. 0.28% of 340,000 active;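 active = inhibition above the screen-wide average of all tested compounds plus 3 SD, cut at about 25% in these data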;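 note: 0% = enzyme with DMSO only and 100% = wells lacking PAFAH1B3 protein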
Target sequence (Q15102 whole entry, looked up): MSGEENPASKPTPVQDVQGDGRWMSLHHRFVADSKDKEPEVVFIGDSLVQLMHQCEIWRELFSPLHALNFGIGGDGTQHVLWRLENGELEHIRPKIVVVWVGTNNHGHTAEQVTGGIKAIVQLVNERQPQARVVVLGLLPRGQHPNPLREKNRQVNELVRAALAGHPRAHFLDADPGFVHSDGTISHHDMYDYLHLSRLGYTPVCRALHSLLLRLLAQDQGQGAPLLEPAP
PAFAH1B2 inh – blocks human PAF acetylhydrolase 1b catalytic subunit 2; P68402; recombinant PAFAH1B2, FP-rhodamine activity probe, fluorescence polarization; inhibition, % at 3.39 µM; 1.2% of 340,000 active; AID 492953;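 active = inhibition above the mean of all tested compounds plus 3 SD, cut at about 24% in these data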;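 note: 0% = enzyme with DMSO and 100% = wells lacking PAFAH1B2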
PAFAH2 FP inh – PAFAH2 (human) inhibition. Q99487. recombinant PAFAH2, FP-rhodamine activity probe, fluorescence polarization. inhibition, % at 3.39 µM. 0.99% of 340,000 active;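 active = inhibition above the mean over all tested compounds plus 3 SD, cut at about 30% in these data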;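 note: inhibitors block probe labeling of enzyme so polarization drops; 0% = enzyme with DMSO and 100% = wells lacking PAFAH2 protein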
An asterisk follows results filed as active; / = no result shown.

SMILES	pPAFAH inh	EBNA-1 inh	ZTA DNA inh	PAFAH1B3 FP inh	PAFAH1B2 inh	PAFAH2 FP inh
CCNc1ccccc(C(=O)/C=C/c2ccc3c(c2)OCO3)c1=O	31.7*	-20.7	15.1	8.2	5.5	29.9*
CC(C)(C)c1ccc(NC(=O)COC(=O)C2=COCCO2)cc1	8.7	8.9	-2.5	8.0	1.3	22.0
O=C(NCC1CCCO1)c1ccc2c(=O)n(CC3CCCO3)c(=S)[nH]c2c1 (configuration not stated)	1.4	6.8	-4.7	1.3	5.7	5.4
Cc1ccc(S(=O)(=O)Nc2ccc3c(c2)CC(=O)N([C@H](C)CO)C[C@@H](C)[C@H](CN(C)Cc2ccc(-c4ccccc4)cc2)O3)cc1	19.5	/	/	-7.6	6.2	-2.9
CCOC(=O)/C(=C/Nc1ccc(F)c(F)c1)[N+](=O)[O-]	-1.5	3.6	-7.3	8.3	3.3	1.2
O=C(OCc1c(Cl)cccc1Cl)c1cccnc1Cl	31.6*	-2.7	-6.0	0.3	-2.4	5.4
Cc1ccc(S(=O)(=O)NC(C)CCc2ccccc2)cc1C(N)=O (configuration not stated)	-8.8	-5.3	-1.9	2.8	12.2	-5.1
CCC1CCc2sc(C(=O)OCC(=O)N(CCOC)c3c(N)n(Cc4ccccc4)c(=O)[nH]c3=O)cc2C1 (configuration not stated)	5.2	16.2	0.4	4.3	-0.4	3.4
Clc1cccc(CSc2ccc(-c3ccco3)nn2)c1	9.0	-9.7	9.2	-2.0	-2.5	2.3
Clc1ccc(CCNc2nc3ccccc3s2)cc1	1.9	-2.1	6.1	1.5	27.0*	10.2
O=C(NNS(=O)(=O)c1ccc(Br)cc1)c1csnn1	/	/	/	6.9	17.8	6.1
Cc1nnc2ccc(-c3ccc(NC(=O)Cc4cccs4)cc3)nn12	27.4*	-1.0	14.7	2.6	0.8	-3.1
CCN(CC)C(=O)CSc1nc(O)cc(=O)n1-c1ccccc1OC	25.0*	9.2	13.6	-5.0	3.8	0.3
COc1ccc(-c2c(=O)n(OCc3nc4ccccc4[nH]3)c3ccccc3[n+]2[O-])cc1	-2.1	-1.1	-2.1	-2.2	4.4	-1.0
O=C(Oc1c(-c2ccccc2)c(=O)n2c3c(cccc13)CC2)c1ccc(F)cc1	-4.5	-3.0	0.1	5.7	-1.2	0.4
Cc1ccc(S(=O)(=O)NC(C)CCc2ccccc2)cc1 (configuration not stated)	10.1	17.8	7.8	10.2	35.5*	-1.1
O=C(N/N=C/c1ccc[nH]1)c1cc(-c2ccc(Cl)cc2)nc2ccccc12	12.3	-10.8	-6.2	6.1	-2.1	-19.3
Cc1cc(S(=O)(=O)N2CCN=C2c2ccccc2)c(Cl)cc1Cl	3.8	3.2	-8.9	7.4	11.6	7.2
CC(NC(=O)COC(=O)C1=COCCO1)C12CC3CC(CC(C3)C1)C2 (configuration not stated)	4.3	6.2	-6.1	-6.3	24.8*	51.9*
CS(=O)(=O)c1ccc2nc(NC(=O)CCNC(=O)c3ccc(Cl)cc3)sc2c1	/	/	/	2.4	2.5	-0.6
CNC(=O)CSc1nc2cc(S(=O)(=O)Nc3ccc(OC)cc3)ccc2o1	26.8*	2.2	-1.2	1.2	3.5	1.3
CCOC(=O)Cc1cc(=O)n2[nH]cc(-c3ccc(Cl)cc3)c2n1	32.4*	-4.8	8.5	-0.3	4.9	3.9
C[C@H](CO)N1C[C@H](C)[C@@H](CN(C)C(=O)NC2CCCCC2)Oc2ccc(NC(=O)C3CCCCC3)cc2C1=O	-4.4	/	/	3.5	-2.7	4.4
CC(=O)NC1C(=O)N=C(SCC(=O)Nc2ccc(C(F)(F)F)cc2Cl)NC1=O (configuration not stated)	5.9	6.2	20.5	2.9	2.8	-1.5
COc1ccc(S(=O)(=O)N2CCCCC2)cc1NC(=O)c1cncc(Br)c1	1.1	/	8.2	6.5	1.4	6.8
SMILES	pPAFAH inh	EBNA-1 inh	ZTA DNA inh	PAFAH1B3 FP inh	PAFAH1B2 inh	PAFAH2 FP inh
Cc1ccc(C(C(=O)NC2CCCCC2)N(C(=O)c2csnn2)C2CC2)cc1 (configuration not stated)	1.9	-0.4	-1.7	-1.7	9.6	-2.3
O=C(c1cc2ccccc2[nH]1)N(Cc1cccnc1)CC1CCCN(C2CCCCC2)C1 (configuration not stated)	5.4	-8.1	-3.7	9.8	1.4	-1.2
Cc1ccc(Sc2ccc(NC(=O)CCN3C(=O)NC4(CCCC4)C3=O)cc2)c(C)c1	31.8*	/	12.1	2.3	6.8	38.1*
N#C/C=C/N1CCC(Cc2ccccc2)CC1	3.2	-5.3	-7.8	-1.5	0.9	7.9
CSc1ccccc1NC(=O)COC(=O)CCC(=O)c1ccc(F)cc1	21.4	/	/	-9.0	1.1	4.8
CCN(CC(=O)Nc1ccccc1OC)C(=O)COc1ccc2ccccc2c1	3.6	-0.6	2.4	6.9	7.5	3.2
Cn1nnc(NC(=O)/C=C/c2ccco2)n1	2.9	8.9	-10.7	/	/	/
Cc1nc2c(C(=O)NCCC(C)C)c[nH]n2c(=O)c1Cc1ccccc1F	30.8*	15.3	11.1	19.3	5.6	6.1
COc1ccc(CN=C2NC(=O)CC(C(=O)Nc3ccccc3C)S2)cc1 (configuration not stated)	6.7	11.4	-5.2	5.4	13.3	-0.5
CCOc1ccc(N(CC(=O)NCc2ccc(OC)cc2)S(C)(=O)=O)cc1	-0.8	9.3	-0.6	8.1	1.2	5.8
O=C(CN1C(=O)C2CCCN2c2ncc(Cl)cc21)NCc1ccc2c(c1)OCO2 (configuration not stated)	/	/	/	6.0	-0.3	-8.6
CCS(=O)(=O)c1ccc(O)c(NC(=O)/C=C/c2ccc(Cl)cc2)c1	28.1*	-3.3	-20.6	3.7	-4.1	65.6*
CC(Nc1ccc(Cl)cc1)c1cc(Cl)ccc1O (configuration not stated)	1.6	-4.0	-2.2	9.0	43.4*	-3.4
Cc1ccc(S(=O)(=O)n2cc(CO)c3ccccc32)cc1	/	/	/	6.2	47.4*	3.4
CCCn1nc(NS(=O)(=O)c2cccc3nonc23)c2cc3cccc(C)c3nc21	29.1*	7.0	9.5	3.1	10.1	13.1
Cc1cccc(N(C(=O)c2snc(C(N)=O)c2N)C(C(=O)NCC2CCCO2)c2ccc3ncccc3c2)c1 (configuration not stated)	-4.1	-10.6	-9.0	5.7	1.1	-4.8
O=C(O)c1ccc(Cl)c(S(=O)(=O)N(Cc2ccccc2)c2ccc(F)cc2)c1	5.1	2.4	7.4	-5.7	33.0*	2.0
CSc1nc(N(CCO)CCO)c2sc3nc(-c4ccco4)c4c(c3c2n1)CCC4	/	/	/	14.7	6.4	31.3*
O=C(O)c1ccc(CSCc2ccccc2Cl)o1	3.6	6.6	14.1	13.5	30.2*	-1.1
CCn1c(C)c(C(C)=O)c(NCc2ccccc2)nc1=S	26.3*	-5.6	7.9	2.5	15.1	3.5
O=S1(=O)Nc2c(ccc3cccnc23)-c2ccccc21	26.6*	-5.2	-7.7	11.6	5.4	12.2
